From PubChem BioAssay
Marburg entry inh – qHTS for inhibitors of binding or entry into cells for Marburg Virus | Marburg virus pseudotyped entry inhibition, cell reporter | Potency, µM (series often up to 37.8 µM), for inactives: top-dose activity change, negative = inhibition, hits mostly inhibitors | 1.8% of 300,000 active | AID 540276, 2011; calls by dose curve; tested in HEK293 cells; further: potency means the concentration at half of the fitted maximal effect
VACV mCherry inh – qHTS for Stage-Specific Inhibitors of Vaccinia Orthopoxvirus: mCherry Reporter Primary qHTS | 0.63% of 310,000 active | Vaccinia virus mCherry reporter infection, fluorescence | Potency, µM (highest dose often 36.5 µM), inactives show at the top dose activity change, negative = inhibition, usual class: inhibitors; calls by dose curve; tested in A549 cells; further: potency means the concentration at half of the fitted maximal effect; nearly all actives have a fitted effect of over 35% in size
LASV entry inh – qHTS for Inhibitors of binding or entry into cells for Lassa Virus; Lassa virus pseudotype entry inhibition, cell reporter; 1.2% of 300,000 active; Potency, µM (titrated, usually from 37.9 µM), without a hit: at the highest dose activity change, negative = inhibition, hits mostly inhibitors; AID 540256, 2011; calls by dose curve; tested in HEK293 cells; further: potency means the concentration at half of the fitted maximal effect; nearly all actives have a fitted effect of over 50% in size
HCV inhibitor – qHTS Assay for Inhibitors of Hepatitis C Virus (HCV); Huh7.5.1 HCVcc-Cre infection, luciferase reporter, 44 h; Potency, µM (top dose mostly 41.8 µM), for the others: at the highest dose activity change, negative = inhibition, usual class: inhibitors; 3.4% of 340,000 active; AID 651820, 2012; active means well fitted inhibition curve with a large enough effect; inconclusive means small, poorly fitted or top-dose-only effect, or another doubt; inactive means no such curve, though single readings can be large or run the other way; further: potency means the concentration at half of the fitted maximal effect
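Infectious HCVcc-Cre (~0.5 moi) was added to cells just after compound, with cells seeded 4 h earlier at 1,000 per well. Luciferase activity after 44 h culture reported infection; substrate was incubated 15 min at room temperature before reading.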
Vaccinia Venus – qHTS for Stage-Specific Inhibitors of Vaccinia Orthopoxvirus: Venus Reporter Primary qHTS. Vaccinia virus Venus reporter expression, fluorescence. Potency, µM (highest dose often 36.5 µM), for inactives: at the highest dose activity change, negative = inhibition, most hits filed as inhibitors. 0.46% of 330,000 active. AID 720580, 2013; calls by dose curve; tested in A549 cells; further: potency means the concentration at half of the fitted maximal effect; nearly all actives have a fitted effect of over 30% in size
HCMV antiviral – qHTS Assay for inhibitors of the human cytomegalovirus (HCMV). HFF cells, HCMV-luciferase reporter, 72 h; active compounds read low. 4.5% of 410,000 active. activity change, negative = inhibition, % at 57.5 µM; in the data active means activity change below about -60%; inconclusive means no clear call, values can overlap the other calls; inactive means above about -39%
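Two compound doses tested in HFFs infected with HCMV-luciferase, MOI 1 PFU/cell, 72 h at 37C. Lysate luminescence read with OneGlo; data normalized against buffer-only and 10uM Salinomycin inhibitor controls.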
The depositor's hits bear a star; i = inactive; ? = inconclusive; nt = no result given; ! = not confirmed by another sample; [ ] = another dose, or the depositor's remark. An excerpt weighted towards active compounds, which were near 7.8% of everything screened. On the % scale 0 is the no-effect control and ±100 the full control effect.

SMILES	Marburg entry inh	VACV mCherry inh	LASV entry inh	HCV inhibitor	Vaccinia Venus	HCMV antiviral
COc1ccc(Nc2oc(COc3ccc(Cl)cc3)nc2C#N)cc1	?	-20%	?	?	-16%	-78*
CCOc1ccccc1N(C)C(=O)c1cc2c(=O)n(CC)c3ccccc3c2s1	nt	nt	nt	2µM*	nt	-1
Cc1cc([N+](=O)[O-])c2[nH]c(C(=O)N/N=C/c3ccccc3C(=O)O)c(-c3ccccc3)c2c1	-14%	nt	-7%	?	nt	-80*
CCc1ccc(OCc2cc(=O)n3cc(C)sc3n2)cc1	-13%[46.1 µM]	-6%	0%[46.1 µM]	nt	-5%	-22
Cc1cc2c(cc1S(=O)(=O)N(C)CC(=O)Nc1ccc(C#N)cc1)OCC(=O)N2	nt	0%	-1%[46.1 µM]	nt	2%	-17
Cc1ccc2c(=O)c(C(=O)c3ccc(F)cc3)cn(CC(=O)NCc3ccccc3)c2n1	nt	-14%	1%[46.1 µM]	nt	-7%	4
Cc1cccc(-c2nc3c4ccccc4nc(N4CCN(c5cccc(Cl)c5)CC4)n3n2)c1	?	-15%	nt	nt	-9%	-62*
O=C(CCCN1C(=O)/C(=C/c2ccccc2)SC1=S)Nc1ccccc1O	?	?	7%	?	?	-100*
CC12CCC3C(CCC4(O)CC(O)CCC34C=O)C1(O)CCC2C1=CC(=O)OC1 (stereo not given)	0.45µM*	?	0.71µM*	?	1µM*	-100*
Cn1c(=O)c2c(ncn2CCOc2cccc(Br)c2)n(C)c1=O	nt	nt	nt	?	nt	-71*
CCOC(=O)c1c(NC(=O)COc2cccc3c2CCN(Cc2ccc(F)cc2)C3=O)sc2c1CCC2	3%	nt	nt	2%	nt	nt
CC(=O)Nc1nc(-c2ccccc2)nc(-c2ccccc2OC(C)=O)n1	-26%	?	?	2.8µM*	?	-29
CC(C)Nc1ccc(Nc2ccnc3cc4ccccc4cc23)cc1	5.2µM*	?	6.3µM*	?	?	-100*
CC(=O)Nc1ccc(S(=O)(=O)N2CCN(CCCOc3ccccc3Cl)CC2)cc1	21%	nt	22%	7%	nt	-67*
Cc1cnc(C)c(-c2cc(F)cc3c2OC(CNC(=O)c2cc(Cl)ccc2F)C3)n1 (stereo not given)	nt	-8%	nt	nt	-8%	nt
COc1ccc(/C=N/NC(=O)c2cccnc2)cc1CSc1nc2ccccc2s1	-17%	?	-24%	-10%	-27%	?
O=C1C=C(Nc2ccccc2)C(=O)c2ccccc21	nt	-25%	nt	-16%	?	-30
O=C1CN(C(=O)c2cccc(Br)c2)C(c2ccccc2)c2cc(Cl)ccc2N1 (stereo not given)	nt	-11%	?	nt	-6%	-63*
O=C(NC(=S)Nc1ccc(N2CCCCC2)cc1)c1ccc2c(c1)OCCO2	5%	-24%	?	13%	-12%	?
Cc1cc(NC2CCCC2)n2ncc(-c3ccccc3)c2n1	?	3%	?	?	-6%	-90*
O=C(COC(=O)c1ccc[nH]c1=O)Nc1ccc(N2CCCCC2)cc1	nt	nt	nt	-25%	nt	-75*
Cc1cc(C)cc(NC(=O)CSc2oc(-c3cccs3)nc2S(=O)(=O)c2ccccc2)c1	-20%[46.1 µM]	-13%	?	nt	-4%	1
CCC(=O)N1c2ccccc2CC1C(=O)NCCCN1CCN(c2cc(C)ccc2C)CC1 (stereo not given)	nt	-23%	?	nt	-20%	-14
COc1ccc2cc(/C=N/O)c(Cl)nc2c1	17%	i	?	?	-1%	52
CCOc1cc(NC(=S)NCCCN2CCOCC2)c(OCC)cc1NC(=O)CC(C)C	-26%	nt	18%	21%	nt	-93*
CCN(CCO)c1ccc(N=Nc2cc(C)[nH]n2)cc1	?	-2%	?	-4%	-27%	-80*
